{"source": "ChEMBL document CHEMBL1961873", "about": "“Compounds: GSK PKIS; Assays: Nanosyn kinase panel” (2012)"}
{"target": "T1, Serine/threonine-protein kinase BRSK1 (Homo sapiens) (UniProt Q8TDC3)", "T1 sequence (whole entry)": "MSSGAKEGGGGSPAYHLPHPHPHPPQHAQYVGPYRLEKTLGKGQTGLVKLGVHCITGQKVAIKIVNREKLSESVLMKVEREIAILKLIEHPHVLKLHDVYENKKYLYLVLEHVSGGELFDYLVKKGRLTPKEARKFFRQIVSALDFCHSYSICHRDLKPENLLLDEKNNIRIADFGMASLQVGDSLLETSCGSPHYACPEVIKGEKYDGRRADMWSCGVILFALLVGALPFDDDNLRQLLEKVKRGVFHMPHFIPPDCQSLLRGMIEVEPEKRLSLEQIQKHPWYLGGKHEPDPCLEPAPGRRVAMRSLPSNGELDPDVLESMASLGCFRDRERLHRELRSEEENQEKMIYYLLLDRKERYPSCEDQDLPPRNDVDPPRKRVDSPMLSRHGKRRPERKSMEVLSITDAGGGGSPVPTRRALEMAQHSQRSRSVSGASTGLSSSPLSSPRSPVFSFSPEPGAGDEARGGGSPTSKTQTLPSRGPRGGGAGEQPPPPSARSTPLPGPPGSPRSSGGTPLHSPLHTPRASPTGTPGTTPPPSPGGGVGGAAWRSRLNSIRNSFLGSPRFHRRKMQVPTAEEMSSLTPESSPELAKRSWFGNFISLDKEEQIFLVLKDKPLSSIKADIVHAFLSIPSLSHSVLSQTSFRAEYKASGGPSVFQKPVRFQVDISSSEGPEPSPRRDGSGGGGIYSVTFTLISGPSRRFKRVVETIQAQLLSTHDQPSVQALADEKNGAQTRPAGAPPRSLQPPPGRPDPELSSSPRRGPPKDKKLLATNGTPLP", "conditions": "at 0.1 µM", "units": {"inhibition": "%"}}
{"smiles": "COc1cc2ncn(-c3cc(O[C@H](C)c4ccccc4Cl)c(C(N)=O)s3)c2cc1OC", "inhibition": 30.1}
{"smiles": "NC(=O)c1ccc(-c2nc(-c3ccccn3)c(-c3ccc4c(c3)OCO4)[nH]2)cc1", "inhibition": -0.32}
{"smiles": "Cn1cc(C=C2C(=O)Nc3cccnc32)c2ccccc21", "inhibition": 4.71}
{"smiles": "CNC(=O)c1cncc(/C=C/c2c(Cl)cccc2Cl)c1", "inhibition": 4.16}
{"smiles": "COc1cc2ncn(-c3cc(OCc4ccccc4C(F)(F)F)c(C(N)=O)s3)c2cc1OC", "inhibition": 6.7}
{"smiles": "O=C1Nc2ccc(C(=O)c3ccco3)cc2C1=Cc1cc(Cl)c(O)c(Cl)c1", "inhibition": 1.94}
{"smiles": "COc1ccc(-c2nn3ncccc3c2-c2ccnc(Nc3ccc(Cl)c(C(F)(F)F)c3)n2)cc1", "inhibition": 1.4}
{"smiles": "CS(=O)(=O)Nc1ccc(N/C=C2\\C(=O)Nc3ccccc32)cc1", "inhibition": 2.83}
{"smiles": "Fc1cccc(COc2ccc(Nc3ncnc4sc(-c5cccs5)cc34)cc2Cl)c1", "inhibition": 0.56}
{"smiles": "CCN1CCC(CC(=O)Nc2n[nH]c3nc(-c4cccs4)c(Br)cc23)CC1", "inhibition": 3.39}
{"smiles": "O=C1NC(=O)C(c2ccccc2Cl)=C1Nc1cccc(O)c1", "inhibition": 1.18}
{"smiles": "CCn1c(-c2nonc2N)nc2cncc(C(=O)N3CCNCC3)c21", "inhibition": 2.38}
{"smiles": "CN1CCC(C(=O)Nc2n[nH]c3nnc(-c4ccccc4)cc23)CC1", "inhibition": 1.14}
{"smiles": "CS(=O)(=O)CCN(CC#N)Cc1ccc(-c2ccc3ncnc(Nc4ccc(OCc5cccc(F)c5)c(Cl)c4)c3c2)o1", "inhibition": 0.56}
{"smiles": "COc1ccc(-c2coc3ncnc(N)c23)cc1", "inhibition": 3.33}
{"smiles": "Cc1ccc(NC(=O)c2ccnc(N3CCCC3)c2)cc1-c1ccc(C(=O)NCC2CC2)cc1", "inhibition": 3.85}
{"smiles": "CCn1c(-c2nonc2N)nc2c(C#CC(C)(C)O)nc(CN3CCCC3)cc21", "inhibition": 0.47}
{"smiles": "CCn1c(-c2nonc2N)nc2c(N3CCCC3)nccc21", "inhibition": 1.14}
{"smiles": "[O-][S+]1CCN(Cc2ccc(-c3ccc4ncnc(Nc5ccc(OCc6ccccc6)c(F)c5)c4c3)o2)CC1", "inhibition": 3.74}
{"smiles": "CCCN1CCC=C(c2ccc(Nc3nc(Nc4ccccc4C(N)=O)c4cc[nH]c4n3)c(C)c2)C1", "inhibition": 3.51}
{"smiles": "CC1=C(C(=O)Nc2ccc3[nH]ncc3c2)C(c2ccc(F)cc2)NC(=O)N1", "note": "(stereo not drawn)", "inhibition": 1.49}
{"smiles": "COc1cccc(-n2ncc3c(N/N=C/c4cccc(F)c4)ncnc32)c1", "inhibition": 2.83}
{"smiles": "Cc1ccc(C(=O)NC2CCCCC2)cc1-c1ccc(C(=O)NCC2CC2)cc1", "inhibition": 2.63}
{"smiles": "Nc1ncnc2occ(-c3ccc(NC(=O)Nc4cc(C(F)(F)F)cc(C(F)(F)F)c4)cc3)c12", "inhibition": 1.78}
{"smiles": "CC(C)=Cc1cccc2c1/C(=N/Nc1ccc(S(N)(=O)=O)cc1)C(=O)N2", "inhibition": 7.32}
{"smiles": "CC1=C(C(=O)Nc2ccc3[nH]ncc3c2)C(c2ccc3ccccc3c2)CC(=O)N1", "note": "(stereo not drawn)", "inhibition": 1.91}
{"smiles": "COc1ccc(-c2ccncc2)cc1C(N)=O", "inhibition": 3.31}
{"smiles": "COc1cc2ncn(-c3cc(OCc4ccccc4Cl)c(C(N)=O)s3)c2cc1OC", "inhibition": 7.81}
{"smiles": "CCn1c(-c2nonc2N)nc2cnc(Oc3cccc(NC(=O)c4ccc(OCCN5CCOCC5)cc4)c3)cc21", "inhibition": 1.86}
{"smiles": "CN(C)c1cc2c(Nc3ccc4nc(Cc5ccccc5)[nH]c4c3)ncnc2cn1", "inhibition": 3.31}
{"smiles": "N#Cc1c(NC(=O)c2cccc3ccccc23)sc2c1CCCC2", "inhibition": 2.23}
{"smiles": "Cc1cccc(-c2n[nH]cc2-c2ccc3ncccc3n2)n1", "inhibition": 0.22}
{"smiles": "NS(=O)(=O)c1cccc(-c2ccc3c(NC(=O)C4CC4)n[nH]c3c2)c1", "inhibition": 6.3}
{"smiles": "O=C1NC(=O)C(c2cccc(Cl)c2)=C1Nc1ccc(O)c(Cl)c1", "inhibition": 2.57}
{"target": "T1, Serine/threonine-protein kinase BRSK1 (Homo sapiens)", "conditions": "at 1 µM", "units": {"inhibition": "%"}}
{"smiles": "COc1cc2ncn(-c3cc(O[C@H](C)c4ccccc4Cl)c(C(N)=O)s3)c2cc1OC", "inhibition": 64.9}
{"smiles": "NC(=O)c1ccc(-c2nc(-c3ccccn3)c(-c3ccc4c(c3)OCO4)[nH]2)cc1", "inhibition": -0.03}
{"smiles": "Cn1cc(C=C2C(=O)Nc3cccnc32)c2ccccc21", "inhibition": 12.3}
{"smiles": "CNC(=O)c1cncc(/C=C/c2c(Cl)cccc2Cl)c1", "inhibition": 7.3}
{"smiles": "COc1cc2ncn(-c3cc(OCc4ccccc4C(F)(F)F)c(C(N)=O)s3)c2cc1OC", "inhibition": 41.1}
{"smiles": "O=C1Nc2ccc(C(=O)c3ccco3)cc2C1=Cc1cc(Cl)c(O)c(Cl)c1", "inhibition": 8.43}
{"smiles": "COc1ccc(-c2nn3ncccc3c2-c2ccnc(Nc3ccc(Cl)c(C(F)(F)F)c3)n2)cc1", "inhibition": 1.98}
{"smiles": "CS(=O)(=O)Nc1ccc(N/C=C2\\C(=O)Nc3ccccc32)cc1", "inhibition": 16.5}
{"smiles": "Fc1cccc(COc2ccc(Nc3ncnc4sc(-c5cccs5)cc34)cc2Cl)c1", "inhibition": -0.44}
{"smiles": "CCN1CCC(CC(=O)Nc2n[nH]c3nc(-c4cccs4)c(Br)cc23)CC1", "inhibition": 21.7}
{"smiles": "O=C1NC(=O)C(c2ccccc2Cl)=C1Nc1cccc(O)c1", "inhibition": 6.4}
{"smiles": "CCn1c(-c2nonc2N)nc2cncc(C(=O)N3CCNCC3)c21", "inhibition": -2.27}
{"smiles": "CN1CCC(C(=O)Nc2n[nH]c3nnc(-c4ccccc4)cc23)CC1", "inhibition": 4.22}
{"smiles": "CS(=O)(=O)CCN(CC#N)Cc1ccc(-c2ccc3ncnc(Nc4ccc(OCc5cccc(F)c5)c(Cl)c4)c3c2)o1", "inhibition": -2.91}
{"smiles": "COc1ccc(-c2coc3ncnc(N)c23)cc1", "inhibition": 4.41}
{"smiles": "Cc1ccc(NC(=O)c2ccnc(N3CCCC3)c2)cc1-c1ccc(C(=O)NCC2CC2)cc1", "inhibition": 3.6}
{"smiles": "CCn1c(-c2nonc2N)nc2c(C#CC(C)(C)O)nc(CN3CCCC3)cc21", "inhibition": 2.17}
{"smiles": "CCn1c(-c2nonc2N)nc2c(N3CCCC3)nccc21", "inhibition": 1.31}
{"smiles": "[O-][S+]1CCN(Cc2ccc(-c3ccc4ncnc(Nc5ccc(OCc6ccccc6)c(F)c5)c4c3)o2)CC1", "inhibition": 5.47}
{"smiles": "CCCN1CCC=C(c2ccc(Nc3nc(Nc4ccccc4C(N)=O)c4cc[nH]c4n3)c(C)c2)C1", "inhibition": 4.05}
{"smiles": "CC1=C(C(=O)Nc2ccc3[nH]ncc3c2)C(c2ccc(F)cc2)NC(=O)N1", "note": "(stereo not drawn)", "inhibition": 8.31}
{"smiles": "COc1cccc(-n2ncc3c(N/N=C/c4cccc(F)c4)ncnc32)c1", "inhibition": 13.7}
{"smiles": "Cc1ccc(C(=O)NC2CCCCC2)cc1-c1ccc(C(=O)NCC2CC2)cc1", "inhibition": 0.64}
{"smiles": "Nc1ncnc2occ(-c3ccc(NC(=O)Nc4cc(C(F)(F)F)cc(C(F)(F)F)c4)cc3)c12", "inhibition": 3.44}
{"smiles": "CC(C)=Cc1cccc2c1/C(=N/Nc1ccc(S(N)(=O)=O)cc1)C(=O)N2", "inhibition": 45}
{"smiles": "CC1=C(C(=O)Nc2ccc3[nH]ncc3c2)C(c2ccc3ccccc3c2)CC(=O)N1", "note": "(stereo not drawn)", "inhibition": 20.8}
{"smiles": "COc1ccc(-c2ccncc2)cc1C(N)=O", "inhibition": 4.66}
{"smiles": "COc1cc2ncn(-c3cc(OCc4ccccc4Cl)c(C(N)=O)s3)c2cc1OC", "inhibition": 40.6}
{"smiles": "CCn1c(-c2nonc2N)nc2cnc(Oc3cccc(NC(=O)c4ccc(OCCN5CCOCC5)cc4)c3)cc21", "inhibition": 0.26}
{"smiles": "CN(C)c1cc2c(Nc3ccc4nc(Cc5ccccc5)[nH]c4c3)ncnc2cn1", "inhibition": 4.38}
{"smiles": "N#Cc1c(NC(=O)c2cccc3ccccc23)sc2c1CCCC2", "inhibition": 3.56}
{"smiles": "Cc1cccc(-c2n[nH]cc2-c2ccc3ncccc3n2)n1", "inhibition": 1.97}
{"smiles": "NS(=O)(=O)c1cccc(-c2ccc3c(NC(=O)C4CC4)n[nH]c3c2)c1", "inhibition": 41.3}
{"smiles": "O=C1NC(=O)C(c2cccc(Cl)c2)=C1Nc1ccc(O)c(Cl)c1", "inhibition": 12.9}
